Data from PubChem BioAssay (Tox21).
Results filed as inconclusive are left out. Calls of active or inactive are those of the source. Unless noted, calls come from the whole dose curve.

How the values were obtained:
[1] = Nuclear factor erythroid 2-related factor 2/antioxidant responsive element (Nrf2/ARE) small molecule agonists: qHTS cell viability counter screen in human keratinocytes (AID 1919968; active = well fitted curve in the direction sought with a large enough effect in the repeat runs; an effect the other way counts as inactive or inconclusive; note: nearly all actives have a fitted effect of over 55% in size)
Outline: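 In human HaCaT keratinocytes stably expressing an ARE-driven luciferase, compound exposure lasted 23 h at 37 C under 5% CO2. Viable cells are quantified with a protease-based fluorogenic reagent (CellTiter-Fluor) read 1 h after addition.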

[2] = Nuclear factor erythroid 2-related factor 2/antioxidant responsive element (Nrf2/ARE) small molecule agonists: luciferase reporter gene qHTS assay in human keratinocytes (AID 1919969); note: nearly all actives have a fitted effect of over 35% in size
[3] = molecular target: Gonadotropin-releasing hormone receptor (Homo sapiens) (UniProt P30968); assay: Human gonadotropin-releasing hormone receptor (GnRHR) small molecule agonists, calcium flux assay in GnRHR-HEK293 cells (AID 1920063); note: nearly all actives have a fitted effect of over 35% in size
Sequence of Gonadotropin-releasing hormone receptor (Homo sapiens) (P30968 whole entry, looked up): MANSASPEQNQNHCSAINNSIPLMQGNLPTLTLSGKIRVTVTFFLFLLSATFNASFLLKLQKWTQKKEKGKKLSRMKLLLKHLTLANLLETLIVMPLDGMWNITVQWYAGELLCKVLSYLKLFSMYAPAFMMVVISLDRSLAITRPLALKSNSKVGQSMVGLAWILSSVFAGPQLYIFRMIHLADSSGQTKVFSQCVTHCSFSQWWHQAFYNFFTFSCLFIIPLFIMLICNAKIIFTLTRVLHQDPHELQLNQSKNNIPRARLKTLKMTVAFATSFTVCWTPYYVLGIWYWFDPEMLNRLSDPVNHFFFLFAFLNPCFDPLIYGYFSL
Outline: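 Intracellular calcium rise is the read-out: engineered human GnRHR HEK293 cells, dye-loaded, are exposed to DMSO-dissolved compounds and fluorescence at Ex/Em 480/540 is tracked for 3 min.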

[4] = molecular target: KiSS-1 receptor (Homo sapiens) (UniProt Q969F8); assay: Human kisspeptin (KISS1R) small molecule agonists, calcium flux assay in KISS1R-HEK293 cells (AID 1920064; active = well fitted curve in the direction sought with a large enough effect in the repeat runs; an effect the other way counts as inactive or inconclusive)
Sequence of KiSS-1 receptor (Homo sapiens) (Q969F8 whole entry, looked up): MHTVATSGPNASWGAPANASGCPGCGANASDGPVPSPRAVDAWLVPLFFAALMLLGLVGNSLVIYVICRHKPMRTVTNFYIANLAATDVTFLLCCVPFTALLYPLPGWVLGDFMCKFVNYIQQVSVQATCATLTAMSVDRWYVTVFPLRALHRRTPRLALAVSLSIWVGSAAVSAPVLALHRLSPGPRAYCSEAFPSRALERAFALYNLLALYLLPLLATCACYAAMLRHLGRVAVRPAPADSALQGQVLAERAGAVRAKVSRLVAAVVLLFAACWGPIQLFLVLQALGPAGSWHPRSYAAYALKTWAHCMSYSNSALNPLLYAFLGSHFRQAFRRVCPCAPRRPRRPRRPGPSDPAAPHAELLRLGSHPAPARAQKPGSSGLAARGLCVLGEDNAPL
Outline: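 Concentration-response testing used 15 concentrations in triplicate on human KISS1R-expressing HEK293 cells. Calcium-dependent fluorescence (Ex/Em 480/540) was followed kinetically for 3 min after compound transfer.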

[5] = G protein-coupled receptor (GPCR) small molecule agonists, calcium flux assay: HEK293 wild type cell line counter screen (AID 1920065)
Outline: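 Fluorescence intensity signals activation. After overnight (18 h) culture and a 1 h calcium dye load at 37 C, compounds are added by pin tool and the plate read at 480/540 nm for 3 min in 1 s steps.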

[6] = p53 small molecule agonists, cell-based qHTS assay with human liver microsomes (AID 1963577);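 note: p53 response element beta-lactamase reporter cells with liver microsomes plus NADPH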
Outline: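 In this qHTS, p53 response-element beta-lactamase cells receive test compound together with a microsome/NADPH activating system (0.5 mg/mL final each) and are incubated 16 h at 37 C before LiveBLAzer fluorescence detection.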

[7] = p53 small molecule agonists, cell-based qHTS assay with human liver microsomes: qHTS cell viability counter screen (AID 1963579); note: nearly all actives have a fitted effect of over 45% in size
Outline: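 Metabolically activated exposure: compounds, human liver microsomes and NADPH (0.5 mg/mL final apiece) were added to p53RE-bla cells seeded 5 h earlier, left 16 h at 37 C, and then assessed for viability by CellTiter-Glo luminescence.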

[8] = p53 small molecule agonists, cell-based qHTS assay with rat liver microsomes: qHTS cell viability counter screen (AID 1963580); note: nearly all actives have a fitted effect of over 45% in size
Outline: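 Luminescent ATP readout (CellTiter-Glo, 30 min at room temperature) reports viability of p53RE-bla HCT-116 cells after 16 h at 37 C with test compounds under metabolic activation by rat liver microsomes and NADPH at 0.5 mg/mL final each.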

[9] = p53 small molecule agonists, cell-based qHTS assay: qHTS cell viability counter screen (AID 1963581); note: nearly all actives have a fitted effect of over 45% in size
Outline: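 Luminescence from CellTiter-Glo, reflecting ATP content, serves as the cytotoxicity measure; it is taken after the 2 h reporter substrate step in HCT-116 p53RE-bla cells dosed for 16 h at 37 C.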

[10] = molecular target: 5-hydroxytryptamine receptor 2A (Homo sapiens) (UniProt P28223); assay: 5-hydroxytryptamine receptor 2A (HTR2A) small molecule antagonists, cell-based qHTS assay (AID 1963586); note: nearly all actives have a fitted effect of over 45% in size
Sequence of 5-hydroxytryptamine receptor 2A (Homo sapiens) (P28223 whole entry, looked up): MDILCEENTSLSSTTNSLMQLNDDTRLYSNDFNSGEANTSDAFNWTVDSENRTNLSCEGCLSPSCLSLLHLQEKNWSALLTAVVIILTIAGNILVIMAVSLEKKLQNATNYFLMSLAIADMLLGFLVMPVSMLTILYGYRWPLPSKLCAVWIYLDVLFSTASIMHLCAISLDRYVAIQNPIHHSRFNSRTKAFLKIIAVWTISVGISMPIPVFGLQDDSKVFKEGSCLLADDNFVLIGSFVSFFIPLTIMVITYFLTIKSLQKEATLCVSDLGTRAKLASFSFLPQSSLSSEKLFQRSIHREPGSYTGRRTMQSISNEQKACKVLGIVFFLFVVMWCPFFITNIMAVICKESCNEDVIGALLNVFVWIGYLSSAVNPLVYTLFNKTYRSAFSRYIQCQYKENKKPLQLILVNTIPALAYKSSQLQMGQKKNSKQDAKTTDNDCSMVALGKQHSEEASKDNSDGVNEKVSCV
Outline: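 CHO cells stably expressing human HTR2A were plated for 18 h at 37 C, then loaded with calcium dye for 1 h. Compounds were preincubated 5 min at room temperature before DOI (4 nM solution) was added. Kinetic fluorescence was read for 3 min.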

[11] = molecular target: 5-hydroxytryptamine receptor 2A (Homo sapiens) (UniProt P28223); assay: 5-hydroxytryptamine receptor 2A (HTR2A) small molecule agonists, cell-based qHTS assay (AID 1963587); note: nearly all actives have a fitted effect of over 30% in size
Outline: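 HTR2A-CHO cells, plated 18 h at 37 C/5% CO2, dye-loaded 1 h at 37 C; compounds in DMSO added by pin tool (agonist mode). Intracellular calcium flux read as kinetic fluorescence on FDSS over 2 min at 1 s intervals.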

[12] = molecular target: Muscarinic acetylcholine receptor M1 (Homo sapiens) (UniProt P11229); assay: Cholinergic receptor muscarinic 1 (CHRM1) small molecule antagonists, cell-based qHTS assay (AID 1963588); note: nearly all actives have a fitted effect of over 40% in size
Sequence of Muscarinic acetylcholine receptor M1 (Homo sapiens) (P11229 whole entry, looked up): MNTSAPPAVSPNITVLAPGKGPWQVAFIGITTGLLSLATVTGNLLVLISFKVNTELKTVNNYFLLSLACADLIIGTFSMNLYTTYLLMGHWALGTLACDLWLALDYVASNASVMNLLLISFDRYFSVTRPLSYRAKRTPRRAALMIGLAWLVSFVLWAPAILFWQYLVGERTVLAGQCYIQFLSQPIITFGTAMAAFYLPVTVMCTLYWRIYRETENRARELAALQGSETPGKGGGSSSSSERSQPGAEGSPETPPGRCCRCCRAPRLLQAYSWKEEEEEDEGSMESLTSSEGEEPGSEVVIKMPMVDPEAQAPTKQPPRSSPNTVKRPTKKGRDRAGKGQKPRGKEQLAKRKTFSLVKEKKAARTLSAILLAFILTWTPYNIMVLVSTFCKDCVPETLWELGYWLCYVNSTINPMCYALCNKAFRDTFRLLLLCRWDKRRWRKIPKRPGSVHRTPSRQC
Outline: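 Compounds were tested at 15 concentrations in three independent runs. Dye-loaded CHRM1-CHO cells were exposed 5 min at room temperature before stimulation by acetylcholine added at 50nM. Intracellular calcium was read kinetically on FDSS for 3 min.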

[13] = molecular target: Muscarinic acetylcholine receptor M1 (Homo sapiens) (UniProt P11229); assay: Cholinergic receptor muscarinic 1 (CHRM1) small molecule agonists, cell-based qHTS assay (AID 1963589); note: nearly all actives have a fitted effect of over 35% in size
Outline: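 Fluorescent calcium dye reports M1 activation in stably transfected CHO cells. Compounds, 15 concentrations, added after 1 h dye loading at 37 C; kinetic reading at 1 sec intervals.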

[14] = molecular target: Beta-2 adrenergic receptor (Homo sapiens) (UniProt P07550); assay: Adrenergic beta2 receptor (ADRB2) small molecule antagonists, cell-based qHTS assay (AID 1963592); note: series mostly up to about 92 µM; nearly all actives have a fitted effect of over 50% in size
Sequence of Beta-2 adrenergic receptor (Homo sapiens) (P07550 whole entry, looked up): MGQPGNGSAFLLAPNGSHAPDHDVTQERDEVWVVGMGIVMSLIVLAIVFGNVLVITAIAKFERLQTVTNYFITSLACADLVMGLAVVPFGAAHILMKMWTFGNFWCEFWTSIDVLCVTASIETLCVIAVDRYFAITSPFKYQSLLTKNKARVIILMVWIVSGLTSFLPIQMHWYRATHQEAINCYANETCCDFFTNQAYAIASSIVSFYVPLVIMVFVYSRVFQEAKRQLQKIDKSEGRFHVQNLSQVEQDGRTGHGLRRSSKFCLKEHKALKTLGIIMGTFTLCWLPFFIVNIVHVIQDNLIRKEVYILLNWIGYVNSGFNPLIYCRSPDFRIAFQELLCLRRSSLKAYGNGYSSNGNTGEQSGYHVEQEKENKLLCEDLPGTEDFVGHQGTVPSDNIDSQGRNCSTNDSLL
Outline: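 Assay format: CHO-ADRB2 cells, 18-20hr seeding at 37C/5% CO2, then compound plus 1nM isoproterenol agonist mix for 0.5hr RT. Homogeneous time-resolved fluorescence cAMP detection after 1hr, expressed as 665/615 nm ratio.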

[15] = molecular target: D(2) dopamine receptor (Homo sapiens) (UniProt P14416); assay: Dopamine D2 receptor (DRD2) small molecule antagonists, cell-based qHTS assay (AID 1963595; active = well fitted inhibition curve with a large enough effect in the signal ratio in the repeat runs, with a control signal flat; the % refers to the signal ratio)
Sequence of D(2) dopamine receptor (Homo sapiens) (P14416 whole entry, looked up): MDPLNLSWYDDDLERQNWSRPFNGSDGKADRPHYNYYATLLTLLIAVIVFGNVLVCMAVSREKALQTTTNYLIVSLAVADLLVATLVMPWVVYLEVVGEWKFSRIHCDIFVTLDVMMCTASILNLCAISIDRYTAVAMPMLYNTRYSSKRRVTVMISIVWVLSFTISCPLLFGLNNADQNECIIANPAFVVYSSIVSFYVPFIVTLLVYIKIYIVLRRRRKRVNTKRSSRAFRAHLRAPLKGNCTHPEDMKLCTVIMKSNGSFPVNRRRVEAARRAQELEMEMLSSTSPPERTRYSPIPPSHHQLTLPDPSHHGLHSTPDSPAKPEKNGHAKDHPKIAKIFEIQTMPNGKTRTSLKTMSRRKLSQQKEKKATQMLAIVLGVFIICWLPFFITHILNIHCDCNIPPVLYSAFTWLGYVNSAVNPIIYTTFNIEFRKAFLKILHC
Outline: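 Stable D2 receptor HEK293 line, 24 h after seeding. Compound preincubated 10 min, then quinpirole (12 nM) with forskolin analogue NKH477 (200 nM), 30 min, room temperature. Detection by time-resolved FRET of cAMP.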

[16] = p53 small molecule agonists, cell-based qHTS assay (AID 1963582; active = well fitted activation curve with a large enough effect in the signal ratio in the repeat runs, not every such curve was filed as active; the % refers to the signal ratio)
Outline: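 After plating, p53RE-bla cells sat 5 h in the incubator; compounds or DMSO vehicle were pinned in; a 16 h incubation at 37 C followed; FRET substrate was added and, 2 h later at RT, fluorescence was measured.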

[17] = molecular target: D(2) dopamine receptor (Homo sapiens) (UniProt P14416); assay: Dopamine D2 receptor (DRD2) small molecule agonists, cell-based qHTS assay (AID 1963594); note: nearly all actives have a fitted effect of over 35% in size
Outline: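 HEK293 cells stably expressing DRD2 were cultured 24 h at 37 C, then given Ro20-1724 (0.1 mM final) and compounds for 10 min at room temperature. NKH477 (200nM) was then added for 30 min. cAMP was read by HTRF.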

[18] = cAMP Responsive Elements (CRE) small molecule agonists, cell-based qHTS assay (AID 1963590)
Outline: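 Compound exposure lasted 3 h at 37 C/5% CO2 in CRE-bla HEK 293T cells grown in assay medium with 10% dialyzed FBS and 25 mM HEPES. Reporter signal came from LiveBLAzer B/G FRET substrate, 2 h, room temperature.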

[19] = cAMP Responsive Elements (CRE) small molecule antagonists, cell-based qHTS assay (AID 1963591; active = well fitted inhibition curve with a large enough effect in the signal ratio in the repeat runs, not every such curve was filed as active; the % refers to the signal ratio)
Outline: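 Stimulation used NKH477 at a final 0.25 uM for 3 h in compound-treated CRE-bla HEK293T cells, seeded 18 h beforehand. Reporter activity was measured with LiveBLAzer B/G FRET substrate after 2 h at room temperature.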
% is set by controls: 0 for no effect and ±100 for the full control effect.

CCn1nc(Cc2ccccc2)cc1C1CCN(C[C@H]2C[C@H](N(C)[C@@H](C(=O)O)C(C)C)C[C@@H]2c2cccc(F)c2)CC1
inactive: Potency [1] | Potency [2] | Potency [3] | outcome [4] | outcome [5] | Potency [6] | Potency [7] | Potency [8] | Potency [9] | Potency [10] | Potency [11] | Potency [12] | Potency [13] | Potency [14] | Potency [15]

O=C(O)CCCc1c[nH]c2ccccc12
inactive: Potency [1] | Potency [2] | Potency [3] | outcome [4] | outcome [5] | Potency [6] | Potency [7] | Potency [8] | Potency [16] | Potency [10] | Potency [11] | Potency [12] | Potency [13] | Potency [14] | Potency [17] | Potency [15]

CCCCCCCCCCCC[N+](C)(C)CC(=O)[O-]
inactive: Potency [1] | Potency [2] | Potency [3] | outcome [4] | outcome [5] | Potency [6] | Potency [7] | Potency [8] | Potency [9] | Potency [12] | Potency [13] | Potency [18] | Potency [14] | Potency [17] | Potency [15]

Oc1c(I)cc(I)c2cccnc12
inactive: Potency [1] | Potency [2] | Potency [3] | outcome [4] | outcome [5] | Potency [6] | Potency [8] | Potency [16] | Potency [18] | Potency [19] | Potency [14] | Potency [17] | Potency [15]

O=C(O)CNCC(=O)O
inactive: activity change, negative = cytotoxicity [1] 0.812% [at 8.39 µM] | activity, positive = activation [2] -2.08% [at 8.39 µM] | activity change [3] 0.0589% [at 5.22 µM, hits give high values] | activation [4] 0.594% [at 6.97 µM] | activation [5] 0.144% [at 5.23 µM] | activation [6] 0.261% [at 5.99 µM] | activity change, negative = cytotoxicity [7] -6.14% [at 5.99 µM] | activity change, negative = cytotoxicity [8] 8.22% [at 5.99 µM] | activity change, negative = cytotoxicity [9] -13% [at 5.99 µM] | activation [11] -1.98% [at 7.02 µM] | activity, negative = inhibition [12] -11.9% [at 5.58 µM] | activation [13] 0.803% [at 6.97 µM] | activation [18] -0.186% [at 8.39 µM] | activity change, negative = inhibition [19] 0.325% [at 8.39 µM] | activity change, negative = inhibition [14] -7.9% [at 8.39 µM] | activation [17] -0.477% [at 8.39 µM] | activity change, negative = inhibition [15] -7.14% [at 8.38 µM]

CCOC(=O)CCCCCCCCC(=O)OCC
inactive: Potency [1] | Potency [2] | Potency [3] | outcome [4] | outcome [5] | Potency [6] | Potency [7] | Potency [8] | Potency [16] | Potency [10] | Potency [11] | Potency [12] | Potency [13] | Potency [18] | Potency [19] | Potency [14] | Potency [17] | Potency [15]

O=C1c2ccccc2C(=O)C1c1ccccc1
inactive: Potency [1] | Potency [2] | Potency [3] | outcome [4] | outcome [5] | Potency [6] | Potency [7] | Potency [8] | Potency [16] | Potency [18] | Potency [19] | Potency [14] | Potency [17] | Potency [15]
